The list is not random: actives were taken first. Their share in the collection is about 1.2%.
KCNH2 WT inh = KCNH2 (human, wildtype) channel inhibition. Q12809. U2OS, BacMam KCNH2, thallium flux FluxOr; active compounds read low. activity change, % at 1.84 µM. 0.37% of 340,000 active;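 active = maximum activity change below -70%; inconclusive = maximum activity change between -70% and -50%; inactive = maximum activity change above -50%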; note: % is set by controls: 0 for no effect and ±100 for the full control effect
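U2OS cells were transduced with wild-type KCNH2 virus (2.03 x 10^8 / mL) for 4 h at room temperature, then cultured overnight at 37 C. Thallium flux was read with FluxOr dye. Rate constants were normalized to DMSO controls.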
S-ASM inh = blocks human secretory acid sphingomyelinase. placental ASM, HMU-PC fluorogenic substrate, 60 min. AID 504937. Potency, µM (top dose mostly 57.5 µM), for inactives: at the highest dose activity change, negative = inhibition, most hits filed as inhibitors. 0.006% of 340,000 active. P17405; note: potency is the fitted concentration of half-maximal effect
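HMU-PC0 cleavage (9 uM final) by human placental ASM, 60 min at 37 °C following 10 min compound exposure at RT; stopped at pH 10, fluorescence Ex 386/Em 447 nm.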
mIDH1 inhibitor = blocks human mutant IDH1 R132H enzyme; O75874; IDH1-R132H enzyme, NADPH consumption, diaphorase/resazurin fluorescence; Potency, µM (titrated, usually from 76.6 µM), without a hit: top-dose activity change, negative = inhibition, hits mostly inhibitors; 0.093% of 390,000 active; AID 602179; note: potency is the fitted concentration of half-maximal effect; % is set by controls: 0 for no effect and ±100 for the full control effect; nearly all actives have a fitted effect of over 65% in size
Target sequence (O75874 whole entry R132H, stated change not applied): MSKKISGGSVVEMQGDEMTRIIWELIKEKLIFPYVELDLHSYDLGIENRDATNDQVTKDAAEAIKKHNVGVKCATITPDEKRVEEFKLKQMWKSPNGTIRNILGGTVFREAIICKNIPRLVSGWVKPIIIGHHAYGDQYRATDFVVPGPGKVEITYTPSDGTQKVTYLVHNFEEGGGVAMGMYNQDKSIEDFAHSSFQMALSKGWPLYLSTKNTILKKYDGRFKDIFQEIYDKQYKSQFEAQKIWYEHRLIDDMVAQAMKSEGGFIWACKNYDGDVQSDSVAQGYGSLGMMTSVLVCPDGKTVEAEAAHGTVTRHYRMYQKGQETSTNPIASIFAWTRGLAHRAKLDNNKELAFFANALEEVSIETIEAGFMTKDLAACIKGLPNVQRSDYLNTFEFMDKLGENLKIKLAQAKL
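IDH1-R132H (0.5 ug/mL) preincubated 30 min with compound, then NADPH (0.016 mM) and alpha-KG (2 mM) added; 80 min at RT, pH 7.5. Remaining NADPH coupled via diaphorase/resazurin to fluorescence (540/590 nm); concentration-response curves normalized to no-enzyme control.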
KCNH2 3.1 block = blocks the human KCNH2 3.1 channel isoform | activity change, % (tested at about 1.8 µM) | 0.95% of 340,000 active | U2OS KCNH2 3.1, thallium flux FluxOr; active compounds read low | AID 720553;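 active = maximum activity change below -70%; inconclusive = maximum activity change from -70% to -50%; inactive = maximum activity change above -50%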;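 note: thallium influx rate constant from kinetic fluorescence after stimulation buffer; % is set by controls: 0 for no effect and ±100 for the full control effect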
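FluxOr-based Tl+ influx in U2OS cells transduced with KCNH2 3.1 virus; rate constants normalized to DMSO controls.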
Anesthetic bind = candidate novel general anesthetic via apoferritin binding; 0.074% of 350,000 active; Potency, µM (highest dose often 77.5 µM), inactives show top-dose activity change, negative = displacement, hits mostly inhibitors; apoferritin/1-aminoanthracene competitive binding, fluorescence; P02791; note: potency is the fitted concentration of half-maximal effect; % is set by controls: 0 for no effect and ±100 for the full control effect; nearly all actives have a fitted effect of over 20% in size
Target sequence (P02791 2-175 limits assumed): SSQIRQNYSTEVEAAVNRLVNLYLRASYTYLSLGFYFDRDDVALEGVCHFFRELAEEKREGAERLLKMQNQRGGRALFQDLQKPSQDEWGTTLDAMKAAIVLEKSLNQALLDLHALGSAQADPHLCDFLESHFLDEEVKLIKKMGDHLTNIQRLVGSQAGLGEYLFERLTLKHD
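Probe: 1-aminoanthracene (50% saturated, PBS). Protein: horse-spleen apoferritin, 10 uM. Incubation: 10 min, room temperature. Detection: 380 nm excitation, 535 nm emission. Analysis: normalized response, four-parameter Hill.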
Resorufin autofl = counter-screen for mutant IDH1 inhibitors: fluorescence interference; inhibition of signal, % at 51.2 µM; shares compounds with mIDH1 inhibitor; 750 tested, under 10 active; Resorufin detection reagent fluorescence interference, cell-free; AID 623980;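 note: 0% = wells with normal resorufin and full inhibition = wells lacking resorufin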
WT IDH1 inh = wild-type IDH1 (human) inhibition counterscreen. shares compounds with mIDH1 inhibitor. WT IDH1 enzyme, NADPH diaphorase/resazurin fluorescence. Potency, µM (titrated, usually from 115 µM), without a hit: top-dose activity change, negative = inhibition, most hits filed as inhibitors. 9% of 750 active. AID 623995;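 note: potency is the fitted concentration of half-maximal effect; 0% = full WT IDH1 enzyme control and full inhibition = no enzyme wells; nearly all actives have a fitted effect of over 55% in size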
Target sequence (O75874 whole entry, looked up): as the sequence (O75874 whole entry R132H, stated change not applied) above, with H132R counted along it
mIDH1 confirm = inhibits human mutant IDH1 enzyme in cherrypick confirmation; shares compounds with mIDH1 inhibitor; IDH1 R132H enzyme, NADPH diaphorase/resazurin fluorescence; Potency, µM (highest dose often 76.6 µM), inactives show top-dose activity change, negative = inhibition, actives largely listed as inhibitors; 83% of 750 active; AID 624002; note: potency is the fitted concentration of half-maximal effect; nearly all actives have a fitted effect of over 50% in size
An asterisk follows results filed as active; [ ] = remark or other dose. Unless noted, calls come from the whole dose curve; as a rule, active = well fitted curve in the direction sought with a large enough effect; inconclusive = small, poorly fitted or top-dose-only effect, or another doubt; inactive = no such curve, though single readings can be large; an effect the other way counts as inactive or inconclusive.

How did CCn1cc(C(=O)OCC(=O)Nc2cccc(Cl)c2C)c(=O)c2ccc(C)nc21 do in these assays?
mIDH1 inhibitor: -8%; Anesthetic bind: -6%

Results for CCCCC1CCC(C(=O)N2CC(=O)Nc3ccc(C)cc3C2c2ccc(F)cc2)CC1 (centres undefined) ?
mIDH1 inhibitor: 7%; Anesthetic bind: -5%

How did CCCC(=O)C1=C(c2ccc(C)cc2)N(C(=O)CCC)n2cnnc2S1 do in these assays?
mIDH1 inhibitor: 40µM*; Anesthetic bind: -4%; Resorufin autofl: -3; WT IDH1 inh: 272%; mIDH1 confirm: 40µM*

How did COCCN1CCN(Cc2cn(C)nc2-c2cccc(Cl)c2)CC1 do in these assays?
KCNH2 WT inh: 3; S-ASM inh: 2%; mIDH1 inhibitor: 7%; KCNH2 3.1 block: 5; Anesthetic bind: -4%

What do the screens show for `CSc1ncc(C(=O)Nc2ccc(C)c(Cl)c2)c(-c2ccccc2)n1`?
mIDH1 inhibitor: 19%; Anesthetic bind: -3%

Results for O=[N+]([O-])c1ccc(-c2ccc(/C=N/Nc3nc(N4CCCC4)nc(N4CCCC4)n3)o2)cc1 ?
KCNH2 WT inh: inactive; S-ASM inh: -2%; mIDH1 inhibitor: -4%; KCNH2 3.1 block: inconclusive; Anesthetic bind: -11%

Results for COc1cc(NC(=O)CSc2nc3nc(C)c(Cc4ccccc4)c(C)n3n2)cc(OC)c1OC ?
mIDH1 inhibitor: 3%; Anesthetic bind: inconclusive

What do the screens show for `COc1ccc(/C=C/C(=O)NC(=S)Nc2ccc(S(=O)(=O)Nc3cc(OC)ncn3)cc2)cc1`?
KCNH2 WT inh: -29; S-ASM inh: -8%; mIDH1 inhibitor: inconclusive; KCNH2 3.1 block: -3; Anesthetic bind: -10%; Resorufin autofl: 7; WT IDH1 inh: 40µM*; mIDH1 confirm: 5µM*

What do the screens show for `COc1ccc(Cl)cc1-n1c(=S)sc2c(=O)[nH]c(SCC(=O)NCCC(C)C)nc21`?
KCNH2 WT inh: 12; S-ASM inh: -4%; mIDH1 inhibitor: 37µM*; KCNH2 3.1 block: -10; Anesthetic bind: -9%; Resorufin autofl: 3; WT IDH1 inh: 7%; mIDH1 confirm: 11µM*

Results for COc1ccc(N(C)S(=O)(=O)c2ccc(C)cc2)c([N+](=O)[O-])c1 ?
KCNH2 WT inh: -2; S-ASM inh: -1%; mIDH1 inhibitor: 2%; KCNH2 3.1 block: 2; Anesthetic bind: inconclusive

How did Cc1ccc(C)c(S(=O)(=O)c2nnn3c2nc(N2CCCCC2)c2sccc23)c1 do in these assays?
mIDH1 inhibitor: 12%; Anesthetic bind: -3%

How did COc1ccc(C2C=C3CNS(=O)(=O)C3CC2OC(=O)c2ccc(Cl)cc2)cc1 (centres undefined) do in these assays?
Anesthetic bind: -13%

Results for O=C(NC1CCCc2ccccc21)c1cccnc1 (centres undefined) ?
KCNH2 WT inh: -6; S-ASM inh: 6%; mIDH1 inhibitor: 2%; KCNH2 3.1 block: -5; Anesthetic bind: -13%

What do the screens show for `COc1ccc(-c2c(C)nc(N)nc2-c2ccc(OC)cc2O)cc1`?
KCNH2 WT inh: -12; S-ASM inh: 7%; mIDH1 inhibitor: 8%; KCNH2 3.1 block: -13; Anesthetic bind: -13%

How did Cc1ccc(N2C(=O)c3n[nH]c(C)c3C2c2ccc(C(C)C)cc2)cc1 (centres undefined) do in these assays?
mIDH1 inhibitor: inconclusive; Anesthetic bind: -21%; Resorufin autofl: -11; WT IDH1 inh: -16%; mIDH1 confirm: 28µM*

How did Cc1ccc(O)c(-c2n[nH]c3c2C(c2ccccc2F)N(Cc2ccco2)C3=O)c1 (centres undefined) do in these assays?
mIDH1 inhibitor: inconclusive; Anesthetic bind: -14%; Resorufin autofl: -10; WT IDH1 inh: -21%; mIDH1 confirm: 25µM*

Results for Cn1nc(N)c2c(-c3ccc(Cl)cc3)c(C#N)c(N)nc21 ?
KCNH2 WT inh: -5; S-ASM inh: -5%; mIDH1 inhibitor: 4%; KCNH2 3.1 block: 7; Anesthetic bind: -1%

How did O=C(NC1CCCC1)C(c1ccccc1F)N(C(=O)c1csnn1)c1ccccc1 (centres undefined) do in these assays?
KCNH2 WT inh: -9; S-ASM inh: 0%; mIDH1 inhibitor: inconclusive; KCNH2 3.1 block: -2; Anesthetic bind: -9%; Resorufin autofl: -3; WT IDH1 inh: 8%; mIDH1 confirm: 16µM*

How did Cc1cccc(CN2C(=O)NC(c3ccccc3)(c3ccccc3)C2=O)c1 do in these assays?
KCNH2 WT inh: 4; S-ASM inh: -7%; mIDH1 inhibitor: 1%; KCNH2 3.1 block: -89*; Anesthetic bind: -2%

What do the screens show for `C[C@]12C=CC(=O)C=C1CC[C@@H]1[C@H]3C[C@@H](O)[C@](O)(C(=O)CO)[C@@]3(C)C[C@H](O)[C@]12F`?
Anesthetic bind: 0%[29.3 µM]

What do the screens show for `CCOc1cc(C=C2C(=O)c3ccccc3C2=O)ccc1OCC(=O)Nc1ccc(C)cc1`?
KCNH2 WT inh: 15; S-ASM inh: -2%; mIDH1 inhibitor: inconclusive; KCNH2 3.1 block: 5; Anesthetic bind: 5%; Resorufin autofl: -4; WT IDH1 inh: 7%; mIDH1 confirm: 16µM*

What do the screens show for `Cn1c(N2CCN(C(c3ccccc3)c3ccccc3)CC2)nc2ccccc21`?
KCNH2 WT inh: -48; S-ASM inh: -1%; mIDH1 inhibitor: 1%; KCNH2 3.1 block: -86*; Anesthetic bind: -3%

How did COc1ccc(S(=O)(=O)Nc2ccc(S(=O)(=O)Nc3ccc(F)cc3)cc2)cc1C do in these assays?
KCNH2 WT inh: -6; S-ASM inh: -9%; mIDH1 inhibitor: inconclusive; KCNH2 3.1 block: 5; Anesthetic bind: -15%; Resorufin autofl: -2; WT IDH1 inh: 3%; mIDH1 confirm: 40µM*

What do the screens show for `Cc1c(C(=O)Oc2ccc(-c3cnc4ccccc4n3)cc2)cccc1[N+](=O)[O-]`?
KCNH2 WT inh: 4; S-ASM inh: 4%; mIDH1 inhibitor: inconclusive; KCNH2 3.1 block: 4; Anesthetic bind: -7%; Resorufin autofl: 4; WT IDH1 inh: 31%; mIDH1 confirm: 50µM*

What do the screens show for `COc1ccc(CNCCC(c2ccc(F)cc2)c2ccc(OC(C)C)cc2)cc1OC` (centres undefined)?
KCNH2 WT inh: -37; S-ASM inh: -7%; mIDH1 inhibitor: 10%; KCNH2 3.1 block: inconclusive; Anesthetic bind: inconclusive

Screening data (PubChem)
